High-throughput results from PubChem.
In the library only some 2.4% were active in any assay of this set; here they are far more common.
POLB inh – qHTS Assay for Inhibitors of DNA Polymerase Beta; P06746; Pol beta primer extension/strand displacement, fluorescence kinetic; Potency, µM (doses to about 114 µM), for the others: at the highest dose activity change, negative = inhibition, most hits filed as inhibitors; actives 1.3% (n = 340,000); note: % is set by controls: 0 for no effect and ±100 for the full control effect
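Values derive from four-parameter Hill fits of normalized kinetic data: reads at 0 and 10 min following addition of 50 nM substrate to 10 nM Pol beta preincubated 15 min with compound.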
Pol eta inh – qHTS for Inhibitors of Polymerase Eta; DNA polymerase eta (Homo sapiens), Q9Y253; actives 1.2% (n = 390,000); recombinant Pol eta, fluorescent DNA replication assay; Potency, µM (top dose mostly 114 µM), inactives show at the top dose activity change, negative = inhibition, hits mostly inhibitors; note: % is set by controls: 0 for no effect and ±100 for the full control effect
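Pol eta at 10 nM preincubated with compounds 15 min at room temperature; reaction started with fluorescent substrate (50 nM final) and read kinetically at 0 and 10 min.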
GLS inhibitor – qHTS for Inhibitors of Glutaminase (GLS); Glutaminase kidney isoform, mitochondrial (Homo sapiens), O94925; GLS enzymatic activity, qHTS titration; Potency, µM (highest dose often 45.5 µM), inactives show at the highest dose activity change, negative = inhibition, usual class: inhibitors; actives 0.21% (n = 410,000); AID 624170, 2012; note: % is set by controls: 0 for no effect and ±100 for the full control effect
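Human kidney-isoform GLS in 45 mM KH2PO4 pH 8.2, 0.02% Tween-20, with compound, started with 1mM L-Glutamine (added stock). Glutamate oxidase/HRP/Amplex red coupled fluorescence read at start and after 30 min at RT.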
Pol kappa inh – qHTS for Inhibitors of Polymerase Kappa. DNA polymerase kappa (Homo sapiens), Q9UBT6. purified Pol kappa, fluorescent DNA synthesis assay, 10 min. Potency, µM (doses to about 107 µM), for the others: top-dose activity, negative = inhibition, most hits filed as inhibitors. actives 0.53% (n = 400,000). AID 588579, 2011; note: % is set by controls: 0 for no effect and ±100 for the full control effect
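Kinetic fluorescence readout at 0 and 10 min followed reaction start with substrate at 50 nM final. Beforehand, enzyme (10 nM Pol kappa) stood 15 min with compound at room temperature; buffer-only wells were negative controls.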
Pol iota inh – qHTS for Inhibitors of Polymerase Iota. DNA polymerase iota (Homo sapiens), Q9UNA4. Pol iota fluorescent replication assay, 10 min. Potency, µM (highest dose often 115 µM), inactives show at the highest dose activity, negative = inhibition, usual class: inhibitors. actives 1% (n = 390,000)
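Fluorescent replication assay read twice, at 0 min and 10 min after adding 50 nM (final) substrate. Enzyme (10 nM) and compounds were first incubated 15 min at room temperature; enzyme-free buffer wells were negative controls.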
GCN5L2 inh – qHTS Assay for Inhibitors of GCN5L2 | AID 504327, 2011 | GCN5L2 HAT assay, ThioGlo1 CoA-SH fluorescence | actives 0.21% (n = 390,000) | Histone acetyltransferase KAT2A (Homo sapiens), Q92830 | Potency, µM (doses to about 58.9 µM), inactives show top-dose activity change, negative = inhibition, most hits filed as inhibitors; note: % is set by controls: 0 for no effect and ±100 for the full control effect
Target sequence (Q92830 whole entry, looked up): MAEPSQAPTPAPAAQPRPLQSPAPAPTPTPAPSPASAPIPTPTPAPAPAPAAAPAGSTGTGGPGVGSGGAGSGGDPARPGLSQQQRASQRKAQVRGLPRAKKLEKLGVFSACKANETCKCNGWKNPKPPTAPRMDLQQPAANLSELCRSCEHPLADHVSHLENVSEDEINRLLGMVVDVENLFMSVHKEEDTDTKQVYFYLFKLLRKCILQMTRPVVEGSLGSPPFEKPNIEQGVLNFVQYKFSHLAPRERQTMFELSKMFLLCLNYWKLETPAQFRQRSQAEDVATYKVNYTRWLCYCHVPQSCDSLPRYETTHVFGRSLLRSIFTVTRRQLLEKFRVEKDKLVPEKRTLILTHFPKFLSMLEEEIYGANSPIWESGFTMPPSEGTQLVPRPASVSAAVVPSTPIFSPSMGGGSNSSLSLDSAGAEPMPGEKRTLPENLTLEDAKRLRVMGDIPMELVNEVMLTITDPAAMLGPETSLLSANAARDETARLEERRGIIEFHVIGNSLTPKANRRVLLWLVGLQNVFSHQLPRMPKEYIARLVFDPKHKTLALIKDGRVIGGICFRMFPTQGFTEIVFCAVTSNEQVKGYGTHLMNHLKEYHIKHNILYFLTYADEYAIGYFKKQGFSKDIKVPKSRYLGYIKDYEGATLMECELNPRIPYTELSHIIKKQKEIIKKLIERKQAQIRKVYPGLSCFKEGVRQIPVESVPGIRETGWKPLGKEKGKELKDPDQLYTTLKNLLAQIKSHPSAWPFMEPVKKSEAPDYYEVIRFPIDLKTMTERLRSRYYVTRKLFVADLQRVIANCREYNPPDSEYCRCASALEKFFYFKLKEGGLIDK
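ThioGlo1-coupled HAT assay: 20nM GCN5L2, 70uM acetyl-CoA, 75uM H3(1-25) peptide, pH 7.5. Fluorescence read at 340/540nm at start and after 20 min at room temperature.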
* = called active by the depositor; ? = inconclusive; / = not tested or not shown; [ ] = another dose, or the depositor's remark. Calls come from the whole dose curve; as a rule, active = well fitted inhibition curve with a large enough effect; inconclusive = small, poorly fitted or top-dose-only effect, or another doubt; inactive = no such curve, though single readings can be large or run the other way. Potency is the fitted concentration of half-maximal effect.

SMILES	POLB inh	Pol eta inh	GLS inhibitor	Pol kappa inh	Pol iota inh	GCN5L2 inh
COC(=O)c1ccc(Cn2c(O)c(N=NC(N)=S)c3ccccc32)o1	?	50µM*	-2%	?	32µM*	-4%
Nc1ccc2c(c1)C/C(=C/c1ccco1)C2=O	5.6µM*	?	7%	-20%	?	?
C=CCn1c(SCC(=O)Nc2sc3c(c2C#N)CCC3)nnc1C1COc2ccccc2O1 (stereo unspecified)	?	?	22%	-5%	?	-8%
CCn1cc(C(=O)O)c(=O)c2cc(F)c(N3CCN(C(=O)Nc4ccccc4)CC3)cc21	-12%	-8%	2%	-2%	-1%[58.9 µM]	-27%
Cc1cc(C)c(Cn2c(C)c(CNCc3ccccc3C)c(C(=O)O)c2C)c(C)c1	24%	-16%	5%	-1%	15%	-2%
COc1cc(/C=N/NC(=O)c2ccc(=O)[nH]n2)ccc1O	20µM*	?	34%	?	100µM*	-21%
O=C(O)c1ccccc1C(=O)c1ccc(Sc2ccc(Cl)cc2)c([N+](=O)[O-])c1	79µM*	-14%	14%	0%	15%	-21%
COC(=O)c1c(NC(=O)CCCOc2ccc(C(C)(C)C)cc2)sc2c1C(C(=O)OC)CC2 (stereo unspecified)	-10%	-12%	1%	?	89µM*	?
O=C(O)C1Cc2ccccc2CN1S(=O)(=O)c1ccc(Cl)cc1 (stereo unspecified)	?	?	-11%	-24%	27%	-4%
Cc1ccccc1C(=O)OCc1cc(=O)n2nc(-c3cccs3)sc2n1	32µM*	1%	-11%	-12%	?	4%
COc1ccc(/C=N/NC(=O)c2cc(-c3cccn3C)n[nH]2)cc1OC	8.9µM*	?	16%	?	?	-2%
CC(=O)C[C@H]1[C@H](O[C@H]2[C@H](OC(C)C(=O)N[C@@H](C)C(=O)N[C@H](CCC(=O)N[C@@H](CCCCN)C(=O)N[C@H](C)C(=O)O)C(N)=O)[C@@H](NC(=O)O)C(O)O[C@@H]2CO)O[C@H](CO)[C@@H](O)[C@@H]1O (stereo partly specified)	/	/	0%	/	/	/
O=C(CCCCCn1c(=O)[nH]c2ccccc2c1=O)NCc1ccccc1	2%	-4%	8.9µM*	-2%[60.1 µM]	13%	-6%
O=c1cc(CSc2nnnn2-c2ccccc2)[nH]c2[nH]n(-c3ccccc3)c(=O)c12	-8%	13%	-7%	40µM*	?	-5%
CCOC(=O)c1ccc2c(c1)C1C=CCC1C(C(=O)OCC)N2 (stereo unspecified)	?	?	3%	-23%	?	-9%
CCCCOc1ccc(S(=O)(=O)Nc2ccc(-c3ccc(N4CCC(C)CC4)nn3)cc2)cc1	19%	2%	-9%	-11%[60.1 µM]	-19%	-2%
C=C1C=C(C(F)F)n2ncc(C(=O)N3CCN(c4ccccc4)CC3)c2N1	/	/	/	4%	9%	/
O=C(COC(=O)c1ccc(S(=O)(=O)NCc2ccco2)cc1)NCC1CCCCC1	35µM*	?	0%	-31%	?	-1%
COc1cccc(-c2nc3c(c(C)nn3-c3ccccc3)c3cc(OC)c(OC)cc23)c1	34%	-11%	-9%	-8%	-18%	2%
COc1ccc(CN2CC[C@H]3C=CC[C@@H](C(=O)Nc4ccccc4)[C@H]3C2=O)cc1OC	/	/	/	-23%	?	/
Cc1cc(C)n(CCc2nc(-c3ccc(C)o3)cs2)n1	50µM*	16µM*	-13%	-23%	?	-27%
COc1ccc(/C=C2\SC(N)=NC2=O)cc1Br	40µM*	?	4%	-20%	?	-10%
COc1cc(/C=C(\C#N)C(N)=O)cc(CSc2nc3ccccc3s2)c1O	/	/	/	1%[19.4 µM]	/	28µM*
Cc1cccc(-n2nc3c(c2NC(=O)c2ccco2)CSC3)c1C	?	13µM*	?	28µM*	14µM*	-22%
O=C(C1CCC(Cn2c(=O)c3sccc3n(Cc3ccc(F)cc3)c2=O)CC1)N1CCOCC1 (stereo unspecified)	4%	-14%	-1%	25%	-3%	3%
SMILES	POLB inh	Pol eta inh	GLS inhibitor	Pol kappa inh	Pol iota inh	GCN5L2 inh
CC1Cc2cc(S(=O)(=O)NCc3ccc(Cl)cc3)ccc2N1C(=O)C1CCC1 (stereo unspecified)	2%	-7%	7%	-22%	1%	-7%
O=c1oc2ccccc2c2c1C1O[C@](c3ccsc3)(Cc3c1ccc1ccccc31)O2	13µM*	/	/	/	/	-38%[12.7 µM]
Nc1nc(Nc2ccccc2)nc2c1ncn2[C@@H]1O[C@H](CO)[C@H](O)[C@H]1O	20%[57.1 µM]	-5%[57.1 µM]	/	/	5%[58.9 µM]	/
O=C(CNC(=O)c1cccs1)N/N=C/c1ccco1	-2%	-8%	-9%	5%	-3%	2%
O=C(COC(=O)CNC(=O)c1ccccc1F)Nc1ncc(Cl)cc1Cl	/	50µM*	-7%	-23%	?	-9%
NC(=O)CC(NC(=O)Cc1ccc(Cl)cc1)c1ccc(NCCCN2CCCC2=O)c([N+](=O)[O-])c1 (stereo unspecified)	1%	-10%	-1%	9%	4%	-4%
Cc1ccccc1-c1cc(C(=O)N2CCCC2)c2ccccc2n1	?	?	3%	?	25µM*	0%
CC(NS(=O)(=O)c1ccccc1[N+](=O)[O-])c1ccccn1 (stereo unspecified)	/	/	/	-20%	22%	/
COc1ccc(-n2nc3cc(C)c(N)c(Br)c3n2)cc1	18%	-21%	-13%	-13%	25µM*	-10%
O=C1SC(SCc2ccccc2)=N/C1=C\c1ccco1	35µM*	79µM*	10%	32µM*	11µM*	/
CC(=O)Nc1cc(O)c2nonc2c1O	/	/	/	-14%	-92%	/
Cc1ccc(-c2csc3n[nH]c(=S)n23)cc1	28%	-6%	?	-11%	-8%	25µM*
O=C(CN1CCN(c2ccccc2O)CC1)NC(=O)NC1CCCC1	-1%	6%	2.8µM*	-18%	65%	-7%
Cc1c(/C=C/c2ccnc3ccccc23)ccc(N(C)C)c1C	/	/	/	-9%	-8%	/
